Screens from PubChem BioAssay.
TTR transcr act: increases transthyretin transcription; SH-SY5Y TTR promoter Gaussia luciferase, luminescence; 100% = recombinant luciferase protein wells; activation, % at 16.7 µM; 1.3% of 92,000 active;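 active = activation above the mean of all tested compounds plus 3 SD, cut at about 9.5% in these data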;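 also: cells exposed to compounds for one day before reading; 0% = median of all test compound wells on the plate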
TTR inh HuH7: counter-screen for TTR activators: TTR transcription inhibitors in HuH7 cells; inhibition, % at 16.7 µM; HuH7 TTR promoter-Gaussia luciferase reporter, luminescence; AID 1117279; shares compounds with TTR transcr act; 4% of 1,100 active;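 active = average inhibition above the solvent-only control wells' mean plus 3 SD, cut at about 15% in these data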;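 also: 0% = cells with DMSO only and 100% = cells with inhibitor control FD; inhibitors lower well luminescence so higher value means more inhibition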
TTR up confirm: human TTR transcription activation, confirmation; activation, % at 16.7 µM; shares compounds with TTR transcr act; AID 1117280; 1,100 tested, under 10 active; SHSY5Y TTR promoter Gaussia luciferase, luminescence; 100% = purified Lucia enzyme wells, no cells;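 active = mean activation above a set limit taken from the earlier primary screen, cut at about 11% in these data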;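 also: 0% = DMSO-treated cells and 100% = recombinant Lucia luciferase without cells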
An asterisk follows results filed as active. Many of the other results were omitted from the sample, so hits are more common in it than they were.

SMILES	TTR transcr act	others
C[C@@H]1CCN(C2CC2)S(=O)(=O)c2c(cccc2N2CC[C@H](N(C)C)C2)O1	0.8
COc1ccc(CNC(=O)O[C@H]2CC[C@@]34CCCN3C(=O)CCC[C@H]4[C@H]2C)cc1OC	0.6
C#CCNC(=O)C[C@@H]1C(=O)N2CCCC3=C2[C@@]1(C(=O)OC)CCCC3	-0.4
O=C(NNC(=O)C1CCCCC1)c1cnccn1	12.5*	TTR inh HuH7=-8.6;TTR up confirm=0.1
Cn1c(=O)c(-c2ccccc2)c(O)c2ccccc21	-0.5
CCN1C(=O)[C@H]2[C@@H](c3ccccc3)N[C@]3(CCCN(Cc4ccccc4)C3=O)[C@H]2C1=O	0.0
O=C(Nc1nc2ncccn2c1-c1ccc(F)cc1)c1ccccc1	-0.7
CC(=O)N/C(=C\c1ccccc1)C(=O)N1CCOCC1	-2.0
O=C(CSCC(=O)Nc1cccc2ccccc12)Nc1cccc2ccccc12	-1.4
O=C(Cn1[nH]c(=O)c2ccccc2c1=O)Nc1ccc(-c2nnc3n2CCCCC3)cc1	11.6*	TTR inh HuH7=-15.3;TTR up confirm=1.1
C/C(=N\NC(=O)CSc1nc(C)cc(C)n1)c1cccs1	-0.5
CC1(c2nnnn2-c2ccc3c(c2)OCCO3)CSCC(=O)N1CCc1c[nH]c2ccccc12 (stereo not given)	-0.5
COc1ccc2ccccc2c1-c1c(C(=O)c2ccc(Br)cc2)[nH]c(N)c1C(=O)NC1CCCCC1	-0.1
CN(C)C=Nc1nonc1-c1ccccc1	10.7*	TTR inh HuH7=-7.8;TTR up confirm=0.3
COc1ccc(CC(=O)NNC(=O)CCc2ccccc2)cc1	0.1
